Shown are actives, neighbours in structure and some others; about 4% of the full set was active somewhere.
MITF TRPM1 inh = inhibitors of MITF-dependent TRPM1 promoter reporter, primary screen, cell-based, SK-MEL-5, single point, luciferase | hit rate 0.83% among 330,000 | SK-MEL-5 TRPM1 promoter luciferase, 24 h | inhibition, % at 12.5 µM | AID 488899, 2010;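 active = mean inhibition across replicates of 60% or more, whatever share of single replicates reaches that level; inconclusive = some that reach 60%, reason not given; inactive = mean inhibition across replicates below 60%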
Wnt bcat act = Wnt/beta-catenin pathway activators, primary screen, cell-based, plate reader, single point. Wnt/beta-catenin reporter cell assay, activator. activation, % at 9.35 µM. hit rate 1.2% among 300,000; in the data active = activation above about 30%, passing the limit was not always enough; inconclusive = no clear call, values can overlap the other calls;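 also: 0% = neutral control wells and 100% = positive control wells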
Statin myotox sup = suppressors of statin myotoxicity in C2C12 myotubes, primary screen, cell-based, single point, plate reader. AID 602340, 2012. rescue of ATP level, % at 7.49 µM. hit rate 0.78% among 330,000. C2C12 myotubes + simvastatin, ATP luminescence, 48 h; scaled: DMSO 0, geranylgeraniol control 100;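 active = mean ATP rescue above about 67%, or every replicate alone reaching that limit, limit read from the data, passing the limit was not always enough; inconclusive = no clear call, values can overlap the other calls; inactive = mean under the limit and some replicate under it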;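 also: myotubes were challenged with 10 µM simvastatin during compound exposure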
MITF TRPM1 HTS = activators of MITF-driven TRPM1 promoter reporter, primary screen, cell-based, SK-MEL-5, luciferase, single point; hit rate 0.75% among 300,000; AID 588334, 2011; activation, % at 12.5 µM; SK-MEL-5 TRPM1-promoter luciferase, 24 h; % of positive control, neutral wells = 0;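 active = mean activation of at least 80% with every replicate also reaching 80%; inconclusive = mean reaches 80% but some replicate falls short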;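 also: 0% = neutral control wells and 100% = parthenolide positive control wells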
esBAF inh = Bmi1 luciferase reporter increase in mESCs, primary screen, esBAF inhibitor project, mouse ES cells, Bmi1 luciferase knock-in, single point | 24 h; 100% = twice the neutral-well signal | reporter increase, % at 12.5 µM | hit rate 2% among 350,000; in the data active = activation above about 40%; inconclusive = no clear call, values can overlap the other calls;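 also: 0% = median of the plate's neutral control wells and 100% = double that signal; a rise in the Bmi1 reporter signal indicates esBAF inhibition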
LMP1 NFkB inh = EBV LMP1-driven NF-kappaB luciferase reporter inhibitors, primary screen, cell-based, luminescence, single point; LMP1-induced NF-kappaB luciferase reporter cells; inhibition, % at 12.5 µM; hit rate 0.69% among 350,000; AID 504558, 2011; in the data active = inhibition above about 41%; inconclusive = no clear call, values can overlap the other calls;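 also: 0% = neutral control wells and 100% = reference inhibitor control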
Starred values were filed as active, the others as inactive; ? = inconclusive; nt = no result given.

SMILES | MITF TRPM1 inh | Wnt bcat act | Statin myotox sup | MITF TRPM1 HTS | esBAF inh | LMP1 NFkB inh
CC(C)(C)C(=O)N1CCN(c2ccc(NC(=O)c3ccc([N+](=O)[O-])o3)cc2)CC1 | 81* | -12 | 133* | -81 | -28 | -29
CC(=O)c1cc(Cl)ccc1OCC(=O)NC1CCCC1 | -48 | -3 | 8 | 50 | 52* | -21
CC(=O)Nc1nc(C)c(-c2csc(Nc3ccc(O)cc3)n2)s1 | 46 | nt | -47 | -46 | -11 | 45*
COc1cc(Cl)c(C)cc1Nc1ncccn1 | 4 | 0 | 1 | 1 | -4 | -5
CCOC(=O)C1(C)CCN1C(=O)c1cc(C)n(C(C)(C)C)n1 (configuration not stated) | nt | -1 | 1 | nt | 1 | nt
O=C(Nc1ccccc1N1CCCC1)c1cc(=O)[nH]c2ccccc12 | -1 | -3 | 10 | 0 | 4 | 4
CCCCN(C(=O)CSc1cc(C)c2ccc(OC)cc2n1)c1c(N)n(Cc2ccccc2)c(=O)[nH]c1=O | 4 | -1 | nt | -10 | nt | 3
COc1ccc(Cn2nnc(C(=O)Nc3ccc(F)cc3)c2N)cc1 | -20 | 3 | 5 | 13 | 9 | 1
COc1ccc(NC(=O)/C=C/c2ccc(F)cc2)cn1 | -37 | 19 | nt | 39 | nt | -4
COc1cc2cc(C(=O)N3CCN(c4ccccc4OC)CC3)[nH]c2cc1OC | 7 | 0 | 2 | -8 | -3 | 53*
Nn1c(SCC(=O)Nc2ccc(S(=O)(=O)N3CCCC3)cc2)nnc1C(F)(F)F | 14 | nt | 107* | -11 | 0 | -13
CCOC(=O)c1ccc2c(c1)nc(COc1ccc(OC)cc1)n2CC | -5 | -1 | 107* | 7 | 4 | -1
CCN1CCCC1CNC(=O)c1ccccc1Cl (configuration not stated) | 2 | -2 | 0 | nt | -1 | 0
COc1ccc(NC(=O)CN(C)C(=O)CNC(=O)c2sc3ccccc3c2Cl)cc1 | -101 | 2 | -6 | 93* | 51* | -24
CCOC(=O)CSc1nc2cc(OC)ccc2cc1C#N | -167 | 67* | 3 | 111* | 33 | -29
Cc1cccc(NC(=O)c2cc3ccccc3c(=O)o2)n1 | -55 | 52* | 16 | 57 | 10 | -20
Cc1c(OCC(=O)NC2CC(C)(C)NC(C)(C)C2)ccc2c1oc(=O)c1ccccc12 | 76* | 1 | -3 | -74 | 1 | -14
CC(=O)c1ccc(OCCNS(=O)(=O)c2ccc(-n3cnnn3)c(C)c2)cc1 | 9 | -1 | 16 | -10 | -11 | 7
O=c1c2ccccc2nc(-c2cccs2)n1-c1ccc2ccccc2c1 | -2 | 6 | nt | 3 | nt | -6
Cc1cccc(-n2ncc3c(NCc4ccccn4)ncnc32)c1 | -64 | nt | -47 | 69 | 53* | -14
Oc1c(C2=NCCNC(C(F)(F)F)=C2)ccc2ccccc12 | -92 | -1 | nt | 87* | nt | -55
COc1ccc(C(=O)c2c3ccccc3[n+]([O-])n2Cc2ccc(C(N)=O)cc2)cc1 | 0 | 0 | -7 | -1 | 19 | 4
CCOC(=O)c1c(C)[nH]c2c1cc(O)c1ccccc12 | 1 | 20 | 7 | -1 | 62* | 1
COc1cc(C(c2sc3nc(C)nn3c2O)N2CCc3ccccc3C2)cc(OC)c1OC (configuration not stated) | -11 | 1 | 1 | 8 | 3 | 86*
CCCN1C(=O)/C(=C/c2ccncc2)SC1=S | 9 | -2 | nt | -8 | nt | -1
SMILES | MITF TRPM1 inh | Wnt bcat act | Statin myotox sup | MITF TRPM1 HTS | esBAF inh | LMP1 NFkB inh
O=C(CCCc1cccs1)Nc1nc2c(s1)CCCC2 | -36 | nt | 11 | nt | 53* | -35
Cc1cc(C)n(C(N)=NC(=O)c2ccccc2)n1 | nt | 43* | nt | nt | nt | -48
O=C1/C(=C/Nc2ccc3c(c2)OCO3)CCc2ccccc21 | 15 | nt | -49 | -14 | nt | 7
CC(=O)Nc1cccc(-c2cn3ccc(C)cc3n2)c1 | -25 | nt | nt | 25 | nt | -6
Cc1sc(NC(=O)Cn2cnnn2)nc1-c1ccc(Cl)cc1 | -1 | 1 | nt | 3 | nt | 1
CCCC(=O)Nc1ccc(C(=O)NN2C(=O)c3ccccc3C2=O)cc1 | 5 | -2 | nt | 0 | nt | -1
Cc1cc(C)nc(Nc2n[nH]c(-c3ccccc3Br)n2)n1 | -32 | nt | -3 | nt | 44* | 0
COc1ccc(C(C)NCCC(c2ccc(OC(C)C)cc2)c2ccccc2OC)cc1 (configuration not stated) | 92* | 1 | nt | -92 | nt | -11
S=C(N/N=C/c1ccc2ncccc2c1)Nc1cccnc1 | 33 | -4 | 3 | -30 | -23 | 55*
CCOC(=O)C1CCCN(C(=O)c2cc3c(-c4cccc(OC)c4)nn(C)c3s2)C1 (configuration not stated) | 11 | nt | 96* | -13 | -1 | 20
CCOc1ccc(CN2C(=O)c3ccccc3C2=O)cc1C(=O)NC1CC(C)(C)NC(C)(C)C1 | 14 | -1 | 4 | -13 | 4 | 71*
COc1ccc(-c2noc(-c3ccc(Br)o3)n2)cc1OC | -56 | 7 | -8 | nt | 54* | -8
Cc1ccc(C(=O)c2coc3c2C(=O)C(=O)c2ccccc2-3)cc1 | -67 | nt | -4 | 71 | 42* | -5
CCC(=O)C1CCCN(C(=O)CCc2nnc(-c3ccc4c(c3)OCO4)o2)C1 (configuration not stated) | -28 | 1 | 9 | 21 | 33 | -13
CCN(CC)CCOc1ccc2c(c1)C(=NO)c1cc(OCCN(CC)CC)ccc1-2 | 103* | -2 | -454 | -102 | -81 | -65
C[C@H]1CN([C@@H](C)CO)C(=O)c2cc(C#CC3CCCCC3)cnc2O[C@H]1CN(C)Cc1ccncc1 | nt | nt | -25 | nt | nt | nt
O=C(c1cccc([N+](=O)[O-])c1)c1ccc2c(c1)C(=O)NC2=O | 3 | nt | nt | -1 | nt | -6
C[C@@H]1CN([C@H](C)CO)S(=O)(=O)c2ccc(C#Cc3ccc(F)cc3)cc2O[C@H]1CN(C)S(=O)(=O)c1cn(C)cn1 | nt | nt | 3 | nt | 13 | nt
COc1ccccc1/C=C/C=N/NC(=O)c1cc(-c2ccco2)[nH]n1 | -7 | 3 | nt | nt | nt | -3
COc1ccc(/C=C/C(=O)Nc2cccnc2Cl)cc1 | -88 | 43* | -16 | 97* | ? | -1
Clc1ccc(-c2nc(-c3ccccn3)no2)cc1Cl | 11 | nt | -12 | -11 | -49 | 33
COc1cc(SC)ccc1C(=O)Nc1ccccn1 | -9 | 1 | nt | 15 | nt | 28
COCCNC(=O)C1(C)CCCN(CC(=O)c2ccc(OC)cc2)C1 (configuration not stated) | nt | -1 | -1 | nt | -8 | nt

Source: PubChem
